From PubChem BioAssay (Tox21)
Records with an inconclusive call do not appear. Entries that show only a call come without a potency. The source made the active and inactive calls. Unless noted, the call rests on the fitted dose curve; in most records, active means well fitted curve in the direction sought with a large enough effect in the repeat runs; inconclusive means weak or mixed curves; inactive means no such curve, though single readings can be large; an effect the other way counts as inactive or inconclusive.

What was measured:
[1] = qHTS assay to identify aromatase inhibitors - cell viability counter screen (AID 743084);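 further: cells stimulated with testosterone during compound exposure; nearly all actives have a fitted effect of over 55% in size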; further: potency means the concentration at half of the fitted maximal effect
[2] = target: Aryl hydrocarbon receptor (Homo sapiens) (UniProt P35869); assay: qHTS assay to identify small molecule that activate the aryl hydrocarbon receptor (AhR) signaling pathway (AID 743085);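 further: HG2L7.5c1 human HepG2 liver cells with stably integrated DRE-driven firefly reporter; series mostly up to about 70 µM; nearly all actives have a fitted effect of over 15% in size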
In short: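 Cell line HG2L7.5c1 (human hepatoma, 20× DRE-luc). Plated, 5 h 37C, compound/DMSO added, 24 h 37C. CellTiter-Fluor 30 min 37C → fluorescence; then ONE-Glo 30 min RT → luminescence.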

[3] = qHTS assay to identify small molecule antagonists of the peroxisome proliferator-activated receptor gamma (PPARg) signaling pathway - cell viability counter screen (AID 743194); further: nearly all actives have a fitted effect of over 55% in size; further: potency means the concentration at half of the fitted maximal effect
In short: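 Viability was measured as CellTiter-Glo luminescence in GeneBLAzer PPARg UAS-bla HEK293H cells. These cells had been exposed 17 h at 37 C to compounds together with rosiglitazone at 50 nM final, with the beta-lactamase readout taken in the same wells.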

[4] = qHTS assay for small molecule activators of the heat shock response signaling pathway (AID 743210; active means well fitted activation curve with a large enough effect in the signal ratio in the repeat runs, with a control signal flat, not every such curve was filed as active; the % refers to the signal ratio;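 further: HeLa cells with beta-lactamase reporter driven by heat shock elements; series mostly up to about 63 µM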)
In short: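 In HSE-bla HeLa cells, 5 h compound incubation (37 C) precedes addition of LiveBLAzer B/G substrate; after 2.5 h at room temperature, fluorescence intensity indicates reporter induction.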

[5] = qHTS assay to identify small molecule agonists of the peroxisome proliferator-activated receptor delta (PPARd) signaling pathway - cell viability counter screen (AID 743211); further: nearly all actives have a fitted effect of over 55% in size; further: potency means the concentration at half of the fitted maximal effect
In short: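 HEK293H PPARd-bla, 3000 cells/well; 5 h preincubation 37C/5% CO2; cpd in DMSO, 17 h 37C; B/G FRET substrate 2 h RT; CellTiter-Glo 30 min RT, luminescence.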

[6] = target: Bile acid receptor (Homo sapiens) (UniProt Q96RI1); assay: qHTS assay to identify small molecule agonists of the farnesoid-X-receptor (FXR) signaling pathway (AID 743220; active means well fitted activation curve with a large enough effect in the signal ratio in the repeat runs, not every such curve was filed as active; the % refers to the signal ratio)
In short: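 Beta-lactamase reporter under UAS control in GeneBLAzer FXR HEK 293T cells (5000/well) measured with LiveBLAzer FRET substrate after 2 h at room temperature. Compound exposure lasted 16 h at 37C.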

[7] = qHTS assay to identify small molecule that activate the aryl hydrocarbon receptor (AhR) signaling pathway - cell viability counter screen (AID 743086); further: nearly all actives have a fitted effect of over 45% in size; further: potency means the concentration at half of the fitted maximal effect
In short: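 Cytotoxicity counter screen: CellTiter-Fluor signal (30 min, 37 C) in 4000 HepG2 cells/well carrying the DRE-luciferase reporter, following 24 h compound exposure at 37 C.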

[8] = target: Peroxisome proliferator-activated receptor gamma (Homo sapiens) (UniProt P37231); assay: qHTS assay to identify small molecule antagonists of the peroxisome proliferator-activated receptor gamma (PPARg) signaling pathway (AID 743191; calls by dose curve; further: nearly all actives have a fitted effect of over 30% in size; further: potency means the concentration at half of the fitted maximal effect)
In short: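 Beta-lactamase reporter under UAS control in HEK293H PPARg-bla cells; compound treatment 17 h at 37C. Read-out: fluorescence intensity after 1 h room-temperature incubation with LiveBLAzer B/G FRET substrate.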

[9] = qHTS assay for small molecule agonists of the antioxidant response element (ARE) signaling pathway - cell viability counter screen (AID 743203; calls by dose curve; further: nearly all actives have a fitted effect of over 55% in size)
In short: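 Following 16 hrs of compound treatment at 37C, HepG2 cells with an ARE-controlled beta-lactamase gene were lysed with CellTiter-Glo. Luminescence was read after 30 min at room temperature.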

[10] = qHTS assay for small molecule activators of the heat shock response signaling pathway - cell viability counter screen (AID 743209); further: nearly all actives have a fitted effect of over 50% in size
In short: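 Readout: CellTiter-Glo luminescence, 30 min at room temperature. System: HSE-bla HeLa cells, 1500/well, plated overnight. Treatment: compounds in DMSO, 5 h at 37 C.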

[11] = target: Peroxisome proliferator-activated receptor delta (Homo sapiens) (UniProt Q03181); assay: qHTS assay to identify small molecule agonists of the peroxisome proliferator-activated receptor delta (PPARd) signaling pathway (AID 743212; calls by dose curve)
In short: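 HEK293H UAS-bla reporter cells, human PPARd system; compounds delivered in DMSO after 5 h plating, then at 37 C. Beta-lactamase FRET read, 2 h RT substrate step.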

[12] = qHTS assay to identify small molecule antagonists of the peroxisome proliferator-activated receptor delta (PPARd) signaling pathway - cell viability counter screen (AID 743213); further: nearly all actives have a fitted effect of over 50% in size
In short: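 PPARd-bla HEK293H cells were treated with compounds plus agonist L165041 (300 nM final) for 17 h at 37 C. Viability was then read in the same wells by CellTiter-Glo luminescence after 30 min at room temperature.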

[13] = target: Bile acid receptor (Homo sapiens) (UniProt Q96RI1); assay: qHTS assay to identify small molecule antagonists of the farnesoid-X-receptor (FXR) signaling pathway (AID 743217; active means well fitted inhibition curve with a large enough effect in the signal ratio in the repeat runs, not every such curve was filed as active; the % refers to the signal ratio)
In short: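 GeneBLAzer FXR-UAS-bla HEK 293T, CDCA-stimulated (50 uM final). Compound treatment 16 h, 37 °C. Detection: beta-lactamase cleavage of B/G FRET substrate, fluorescence.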

[14] = qHTS assay to identify small molecule agonists of the farnesoid-X-receptor (FXR) signaling pathway - cell viability counter screen (AID 743218); further: nearly all actives have a fitted effect of over 45% in size; further: potency means the concentration at half of the fitted maximal effect
In short: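 Parallel cytotoxicity test: compound-treated (16 h, 37 C) HEK 293T FXR-bla reporter cells were lysed with CellTiter-Glo and luminescence recorded.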

[15] = qHTS assay to identify small molecule antagonists of the farnesoid-X-receptor (FXR) signaling pathway - cell viability counter screen (AID 743221; active means well fitted cell-killing curve with a large enough effect in the repeat runs, not every such curve was filed as active; further: nearly all actives have a fitted effect of over 50% in size; further: potency means the concentration at half of the fitted maximal effect)
In short: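 Luminescence from CellTiter-Glo measures cytotoxicity in GeneBLAzer FXR-UAS-bla HEK 293T cells. Cells were exposed to compounds with 50 uM chenodeoxycholic acid (final) for 16 h at 37 C, in wells also used for the reporter readout.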

[16] = target: Vitamin D3 receptor (Homo sapiens) (UniProt P11473); assay: qHTS assay to identify small molecule agonists of the vitamin D receptor (VDR) signaling pathway (AID 743222; calls by dose curve)
In short: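 In VDR-bla cells, compound-induced beta-lactamase expression is quantified by FRET substrate fluorescence. Treatment lasts 16 h at 37C; substrate develops 2 h at room temperature.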

[17] = target: Peroxisome proliferator-activated receptor gamma (Homo sapiens) (UniProt P37231); assay: qHTS assay to identify small molecule agonists of the peroxisome proliferator-activated receptor gamma (PPARg) signaling pathway (AID 743094; active means well fitted activation curve with a large enough effect in the signal ratio in the repeat runs, not every such curve was filed as active; the % refers to the signal ratio)
In short: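 Compounds dissolved in DMSO were added to PPARg UAS-bla HEK293H cells for 17 h at 37C, and reporter expression was quantified by fluorescence intensity after 1 h with LiveBLAzer B/G FRET substrate.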

[18] = target: Peroxisome proliferator-activated receptor delta (Homo sapiens) (UniProt Q03181); assay: qHTS assay to identify small molecule antagonists of the peroxisome proliferator-activated receptor delta (PPARd) signaling pathway (AID 743215; active means well fitted inhibition curve with a large enough effect in the signal ratio in the repeat runs, not every such curve was filed as active; the % refers to the signal ratio;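 further: cells stimulated with agonist L165041 at 300 nM final during compound exposure; series mostly up to about 62 µM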)
In short: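 HEK293H UAS-bla, PPARd; agonist L165041 300 nM final with cpd in DMSO; 37 C 17 h; FRET substrate, RT 2 h; fluorescence intensity.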

[19] = target: Vitamin D3 receptor (Homo sapiens) (UniProt P11473); assay: qHTS assay to identify small molecule antagonists of the vitamin D receptor (VDR) signaling pathway (AID 743223; active means well fitted inhibition curve with a large enough effect in the signal ratio in the repeat runs, not every such curve was filed as active; the % refers to the signal ratio)
In short: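 Antagonist mode uses 1alpha,25-dihydroxyvitamin D3 at 3 nM final as stimulus. VDR-bla cells receive compounds in DMSO, incubate 16 h at 37C, then a beta-lactamase FRET substrate for 2 h at room temperature before fluorescence measurement.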

[20] = qHTS assay for small molecule agonists of the antioxidant response element (ARE) signaling pathway (AID 743202; active means well fitted activation curve with a large enough effect in the signal ratio in the repeat runs, not every such curve was filed as active; the % refers to the signal ratio; further: potency means the concentration at half of the fitted maximal effect)
In short: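 An ARE-responsive beta-lactamase gene stably integrated in HepG2 cells serves as reporter. After 5 h plating and 16 h compound incubation at 37 C, fluorescence of the B/G FRET substrate was measured.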

Sequence of Vitamin D3 receptor (Homo sapiens) (P11473 whole entry, looked up): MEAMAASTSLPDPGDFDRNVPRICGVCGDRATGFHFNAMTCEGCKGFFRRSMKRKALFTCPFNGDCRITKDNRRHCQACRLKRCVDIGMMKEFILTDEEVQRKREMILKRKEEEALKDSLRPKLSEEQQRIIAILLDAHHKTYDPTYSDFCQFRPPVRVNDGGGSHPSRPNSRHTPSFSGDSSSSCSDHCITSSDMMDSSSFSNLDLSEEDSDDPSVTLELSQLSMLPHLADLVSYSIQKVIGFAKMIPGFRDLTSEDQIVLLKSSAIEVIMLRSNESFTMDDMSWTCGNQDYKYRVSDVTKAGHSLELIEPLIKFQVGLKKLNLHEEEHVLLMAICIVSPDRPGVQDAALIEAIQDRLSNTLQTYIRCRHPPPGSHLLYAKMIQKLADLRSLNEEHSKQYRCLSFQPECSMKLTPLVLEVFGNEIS
Sequence of Aryl hydrocarbon receptor (Homo sapiens) (P35869 whole entry, looked up): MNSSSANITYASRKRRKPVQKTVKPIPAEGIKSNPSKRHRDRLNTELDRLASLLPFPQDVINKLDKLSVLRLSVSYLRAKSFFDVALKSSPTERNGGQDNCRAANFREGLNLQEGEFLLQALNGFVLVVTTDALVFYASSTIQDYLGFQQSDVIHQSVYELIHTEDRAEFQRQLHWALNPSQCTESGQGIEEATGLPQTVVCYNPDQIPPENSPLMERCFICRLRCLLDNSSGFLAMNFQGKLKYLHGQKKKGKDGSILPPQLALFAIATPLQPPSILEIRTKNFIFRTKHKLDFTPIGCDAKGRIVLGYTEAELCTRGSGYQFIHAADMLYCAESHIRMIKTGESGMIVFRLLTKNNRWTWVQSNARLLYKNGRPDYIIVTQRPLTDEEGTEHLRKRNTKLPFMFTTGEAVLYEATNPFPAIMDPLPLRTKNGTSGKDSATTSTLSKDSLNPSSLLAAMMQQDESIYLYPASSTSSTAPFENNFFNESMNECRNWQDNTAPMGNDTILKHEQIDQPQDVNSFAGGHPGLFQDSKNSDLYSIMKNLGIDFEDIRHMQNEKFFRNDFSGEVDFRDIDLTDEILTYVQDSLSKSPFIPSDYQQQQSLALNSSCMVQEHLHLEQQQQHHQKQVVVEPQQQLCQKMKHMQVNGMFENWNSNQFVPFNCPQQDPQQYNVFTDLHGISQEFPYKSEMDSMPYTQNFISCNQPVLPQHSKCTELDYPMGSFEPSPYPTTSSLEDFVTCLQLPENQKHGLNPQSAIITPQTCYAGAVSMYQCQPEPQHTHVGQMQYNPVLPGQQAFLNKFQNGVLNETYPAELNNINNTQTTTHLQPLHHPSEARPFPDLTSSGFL
Sequence of Bile acid receptor (Homo sapiens) (Q96RI1 whole entry, looked up): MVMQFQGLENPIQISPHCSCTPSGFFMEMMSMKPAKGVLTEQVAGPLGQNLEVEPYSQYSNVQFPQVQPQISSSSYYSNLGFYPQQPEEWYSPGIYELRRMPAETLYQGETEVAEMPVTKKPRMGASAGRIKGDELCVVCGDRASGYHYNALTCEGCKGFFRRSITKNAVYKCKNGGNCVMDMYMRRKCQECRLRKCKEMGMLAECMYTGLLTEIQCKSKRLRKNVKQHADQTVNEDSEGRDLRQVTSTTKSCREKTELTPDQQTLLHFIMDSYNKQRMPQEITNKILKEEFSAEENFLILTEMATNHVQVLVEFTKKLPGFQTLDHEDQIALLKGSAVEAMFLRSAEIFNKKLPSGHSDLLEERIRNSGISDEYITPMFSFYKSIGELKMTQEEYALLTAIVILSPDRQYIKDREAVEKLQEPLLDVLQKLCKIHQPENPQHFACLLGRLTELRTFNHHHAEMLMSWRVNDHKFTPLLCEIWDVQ
Sequence of Peroxisome proliferator-activated receptor gamma (Homo sapiens) (P37231 whole entry, looked up): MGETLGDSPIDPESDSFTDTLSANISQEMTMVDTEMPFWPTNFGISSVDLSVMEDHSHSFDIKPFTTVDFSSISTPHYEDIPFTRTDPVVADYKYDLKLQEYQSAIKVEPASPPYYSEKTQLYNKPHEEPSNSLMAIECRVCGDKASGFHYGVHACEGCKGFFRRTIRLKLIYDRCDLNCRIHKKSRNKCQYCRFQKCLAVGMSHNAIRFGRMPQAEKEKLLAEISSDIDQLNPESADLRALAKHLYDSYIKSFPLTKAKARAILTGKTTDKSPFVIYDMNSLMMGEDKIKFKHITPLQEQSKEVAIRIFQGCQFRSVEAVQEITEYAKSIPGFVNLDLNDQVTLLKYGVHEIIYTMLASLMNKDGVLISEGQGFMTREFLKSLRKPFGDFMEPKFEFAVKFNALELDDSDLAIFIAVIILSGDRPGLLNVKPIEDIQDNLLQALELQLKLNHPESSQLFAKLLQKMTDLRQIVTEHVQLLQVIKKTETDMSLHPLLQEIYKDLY
Sequence of Peroxisome proliferator-activated receptor delta (Homo sapiens) (Q03181 whole entry, looked up): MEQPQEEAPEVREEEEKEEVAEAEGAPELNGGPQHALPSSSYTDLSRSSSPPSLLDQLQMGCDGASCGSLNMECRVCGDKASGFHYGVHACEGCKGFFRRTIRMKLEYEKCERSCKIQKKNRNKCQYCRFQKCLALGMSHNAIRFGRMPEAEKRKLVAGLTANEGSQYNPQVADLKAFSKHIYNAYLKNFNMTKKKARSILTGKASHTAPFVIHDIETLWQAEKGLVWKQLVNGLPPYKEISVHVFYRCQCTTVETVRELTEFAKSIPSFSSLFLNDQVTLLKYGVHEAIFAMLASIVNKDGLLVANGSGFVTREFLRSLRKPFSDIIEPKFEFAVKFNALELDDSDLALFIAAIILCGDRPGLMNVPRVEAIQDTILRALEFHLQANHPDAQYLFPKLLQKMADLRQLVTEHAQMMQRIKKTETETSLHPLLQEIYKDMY

| Structure (SMILES) | Potency [1] | Potency [2] | Potency [3] | Potency [4] | Potency [5] | Potency [6] | Potency [7] | Potency [8] | Potency [9] | Potency [10] | Potency [11] | Potency [12] | Potency [13] | Potency [14] | Potency [15] | outcome [16] | Potency [17] | Potency [18] | outcome [19] | Potency [20] |
| --- | --- | --- | --- | --- | --- | --- | --- | --- | --- | --- | --- | --- | --- | --- | --- | --- | --- | --- | --- | --- |
| CO[C@H]1C=CO[C@@]2(C)Oc3c(C)c(O)c4c(O)c(c5c(c4c3C2=O)=NC2(CCN(CC(C)C)CC2)N=5)NC(=O)/C(C)=C\C=C/[C@H](C)[C@H](O)[C@@H](C)[C@@H](O)[C@@H](C)[C@H](OC(C)=O)[C@@H]1C | 30 µM (active) | inactive | inactive | inactive | 24 µM (active) | inactive | – | – | – | – | – | – | – | – | – | – | – | – | – | – |
| CNC(=S)NC | inactive | – | inactive | inactive | inactive | inactive | inactive | inactive | inactive | inactive | inactive | inactive | inactive | 17.4 µM (active) | 38.9 µM (active) | inactive | – | – | – | – |
| Fc1ccccc1[C@@H](F)COC1CCC(Nc2ncnc3[nH]ncc23)CC1 (some centres undefined) | inactive | – | – | inactive | – | inactive | 30.6 µM (active) | – | – | – | inactive | inactive | – | – | inactive | inactive | – | – | – | – |
| CCC(Cc1ccccc1)(C(=O)c1ccc(N2CCOCC2)cc1)N(C)C (centres undefined) | inactive | – | inactive | inactive | inactive | inactive | – | – | inactive | inactive | inactive | inactive | – | – | – | – | inactive | inactive | – | – |
| CCC(=O)Oc1ccc(/C(CC)=C(\CC)c2ccc(OC(=O)CC)cc2)cc1 | inactive | – | – | – | 54.9 µM (active) | – | – | – | inactive | – | inactive | – | – | – | inactive | – | inactive | – | inactive | – |
| COC(=O)CC(=O)C(C)(C)C | inactive | – | – | inactive | inactive | inactive | – | inactive | inactive | inactive | inactive | inactive | inactive | – | – | inactive | inactive | inactive | inactive | – |
| CCOC(=O)CC(=O)C(=O)OCC | – | inactive | inactive | inactive | inactive | inactive | inactive | – | inactive | inactive | inactive | inactive | inactive | inactive | inactive | – | inactive | – | – | inactive |
| O=C(NCCCN1CCOCC1)c1ccc(Cl)cc1 | inactive | – | inactive | inactive | inactive | – | – | inactive | inactive | inactive | inactive | inactive | – | inactive | inactive | inactive | inactive | inactive | inactive | – |
| O=C(OCCOCCO)c1ccccc1Nc1cccc(C(F)(F)F)c1 | inactive | – | inactive | inactive | inactive | – | – | – | inactive | – | inactive | inactive | – | – | – | – | inactive | inactive | inactive | – |
| CN(C)C(=O)Nc1ccc(Oc2ccc(Cl)cc2)cc1 | inactive | – | inactive | inactive | inactive | – | inactive | – | inactive | inactive | – | inactive | – | – | inactive | inactive | inactive | – | inactive | 19.3 µM (active) |
| CC1CC(=O)NN=C1c1ccc(NCC(C)(C)NCC(O)COc2cc(Cl)ccc2C#N)cc1 (centres undefined) | inactive | – | inactive | inactive | inactive | inactive | inactive | – | – | inactive | – | – | inactive | inactive | inactive | inactive | – | – | – | inactive |
| Nc1ccc(Cl)cc1[N+](=O)[O-] | inactive | – | inactive | – | inactive | – | inactive | – | inactive | inactive | inactive | inactive | – | inactive | inactive | inactive | inactive | inactive | inactive | – |
| O=C(Nc1ccc([N+](=O)[O-])cc1)Nc1ccc([N+](=O)[O-])cc1 | inactive | – | 1.33 µM (active) | inactive | – | inactive | – | inactive | – | inactive | – | – | – | – | – | – | inactive | – | inactive | – |
| CCCOC(=O)c1ccc(N)cc1 | inactive | – | inactive | inactive | inactive | – | inactive | – | – | inactive | inactive | inactive | – | inactive | – | – | inactive | inactive | inactive | – |
| CCCCC(=O)O[C@]1(C(=O)CO)[C@@H](C)C[C@H]2[C@@H]3CCC4=CC(=O)C=C[C@]4(C)[C@@]3(F)[C@@H](O)C[C@@]21C | inactive | – | inactive | inactive | inactive | – | – | inactive | inactive | inactive | inactive | – | – | inactive | inactive | inactive | inactive | inactive | inactive | – |
| C1COCO1 | inactive | – | – | inactive | inactive | – | inactive | inactive | inactive | inactive | inactive | inactive | – | inactive | inactive | – | inactive | – | – | – |
| Oc1ccc(Nc2ccccc2)cc1 | inactive | – | – | inactive | inactive | – | inactive | 19.5 µM (active) | inactive | inactive | inactive | – | inactive | – | inactive | – | – | – | – | 27.3 µM (active) |
| CCOC(=O)/C=C/C(=O)O | inactive | – | inactive | inactive | – | – | inactive | – | inactive | inactive | inactive | inactive | – | – | – | inactive | inactive | inactive | inactive | 9.69 µM (active) |
| COc1cc2[nH]c(=O)[nH]c(=O)c2cc1OC | inactive | – | inactive | inactive | inactive | – | inactive | – | inactive | inactive | inactive | inactive | – | inactive | inactive | inactive | inactive | inactive | inactive | inactive |
| CCCOc1ccc(S(=O)(=O)N2CCN(CC)CC2)cc1-c1nc2c(CC)n(Cc3ccccn3)nc2c(=O)[nH]1 | inactive | – | inactive | inactive | inactive | inactive | – | – | inactive | inactive | – | inactive | – | inactive | inactive | inactive | – | – | – | – |
| CCOC(=O)[C@@H](C)Oc1ccc(Oc2nc3ccc(Cl)cc3o2)cc1 | inactive | – | inactive | inactive | inactive | inactive | inactive | – | inactive | inactive | – | – | – | – | inactive | inactive | inactive | – | inactive | – |
